Shown are actives, neighbours in structure and some others; about 3.3% of the full set was active somewhere.
Vaccinia Venus – vaccinia inhibition (Venus reporter) | Vaccinia virus Venus reporter expression, fluorescence | Potency, µM (doses to about 36.5 µM), for inactives: top-dose activity change, negative = inhibition, hits mostly inhibitors | 330,000 compounds, 0.46% hits; calls by dose curve; tested in A549 cells; note: nearly all actives have a fitted effect of over 30% in size
HCV inhibitor – inhibitors of hepatitis C virus infection; Huh7.5.1 HCVcc-Cre infection, luciferase reporter, 44 h; Potency, µM (series often up to 41.8 µM), for the others: top-dose activity change, negative = inhibition, actives largely listed as inhibitors; 340,000 compounds, 3.4% hits; AID 651820; active = well fitted inhibition curve with a large enough effect; inconclusive = small, poorly fitted or top-dose-only effect, or another doubt; inactive = no such curve, though single readings can be large or run the other way
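Seed cells (1,000/well) for 4 h; treat with compound and infect with HCVcc-Cre, moi about 0.5. Incubate 44 h, then detect luciferase activity.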
Vaccinia mCherry – vaccinia inhibition (mCherry reporter). Vaccinia virus mCherry reporter infection, fluorescence. Potency, µM (highest dose often 36.5 µM), inactives show top-dose activity change, negative = inhibition, usual class: inhibitors. 310,000 compounds, 0.63% hits. AID 720579; calls by dose curve; tested in A549 cells; note: nearly all actives have a fitted effect of over 35% in size
Starred values were filed as active, the others as inactive; [ ] = remark or other dose. % is set by controls: 0 for no effect and ±100 for the full control effect; potency is the fitted concentration of half-maximal effect.

Results for CCOC(=O)Cc1csc(NC(=O)c2c(O)c3ccccc3n(CCC(C)C)c2=O)n1 ?
Vaccinia Venus: -12%; HCV inhibitor: 10µM*; Vaccinia mCherry: inactive

Results for COc1cc(C(=O)NC(c2ccc(Cl)cc2)c2cc(Cl)c3cccnc3c2O)cc(OC)c1OC (stereo not given) ?
Vaccinia Venus: inconclusive; Vaccinia mCherry: 16µM*

How did CCOC(=O)Cc1csc(NC(=O)/C=C\c2ccccc2Cl)n1 do in these assays?
Vaccinia Venus: -6%; HCV inhibitor: 10µM*; Vaccinia mCherry: -10%

What do the screens show for `c1csc(-c2nc3c4ccccc4c4ccccc4c3[nH]2)c1`?
Vaccinia Venus: inconclusive; HCV inhibitor: 13µM*; Vaccinia mCherry: inconclusive

What do the screens show for `CCOC(=O)c1c(NC(=O)C2C3C=CC(C3)C2C(=O)O)sc2c1CC(C)(C)OC2` (stereo not given)?
Vaccinia Venus: 0%; HCV inhibitor: 9%; Vaccinia mCherry: -3%

Results for CCOC(=O)Cc1csc(NC(=O)C(CC(C)C)NC(=O)C2CCCCC2)n1 (stereo not given) ?
HCV inhibitor: 14µM*

Results for CC(C)c1ccc(C(=O)N2CCOCC2c2cc(C(=O)Nc3ccccc3)no2)cc1 (stereo not given) ?
Vaccinia Venus: -5%; Vaccinia mCherry: 3%

Results for Nc1nc(Cl)nc2c1ncn2C1CC(O)C(CO)O1 (stereo not given) ?
Vaccinia Venus: inconclusive; HCV inhibitor: -12%; Vaccinia mCherry: 2.5µM*

What do the screens show for `COc1ccc(C(=O)Nc2sc3c(c2C(=O)O)CC(C)(C)OC3)cc1`?
Vaccinia Venus: -25%; HCV inhibitor: -15%; Vaccinia mCherry: -12%

How did O=C(Cn1c(=O)n2nc(-c3ccccc3)nc2c2ccccc21)Nc1ccccc1C(F)(F)F do in these assays?
Vaccinia Venus: -4%; Vaccinia mCherry: -3%

Results for COc1ccc(NS(=O)(=O)c2ccc(NC(=O)C(CCSC)NC(N)=O)cc2)cc1 (stereo not given) ?
Vaccinia Venus: 6%; HCV inhibitor: 5%; Vaccinia mCherry: -8%

How did O=C(O)CCN1C(=O)C2C3C=CC(C2C1=O)C1C(=O)N(CCC(=O)O)C(=O)C31 (stereo not given) do in these assays?
HCV inhibitor: 18%

What do the screens show for `c1ccc(-c2nc(-n3nc4ccccc4n3)nc3ccccc23)cc1`?
Vaccinia Venus: -16%; HCV inhibitor: 14µM*

How did Cc1cc(C(=O)CSc2nc3ccccc3c(=O)n2C)c(C)n1Cc1ccc2c(c1)OCO2 do in these assays?
HCV inhibitor: 1.6µM*

How did Nc1ncnc2c1ncn2C1OC(CO)C(O)C1O (stereo not given) do in these assays?
Vaccinia Venus: 6%; HCV inhibitor: 15%; Vaccinia mCherry: -6%

What do the screens show for `COc1cccc(C(=O)Nc2cc(Cl)c(O)c(Cl)c2)c1`?
HCV inhibitor: 6%

How did COc1ccc(/C=N/NC(=O)c2ccncc2)cc1Cn1nc([N+](=O)[O-])c(Br)c1C do in these assays?
Vaccinia Venus: -4%; HCV inhibitor: 17%; Vaccinia mCherry: -12%

What do the screens show for `CC(C(=O)NCc1ccccc1Cl)n1ccc2cc(S(=O)(=O)N3CCCCC3)ccc21` (stereo not given)?
Vaccinia Venus: -15%; Vaccinia mCherry: -16%

How did COc1ccc(/C=N/Nc2nc(C)c([N+](=O)[O-])c(N(C)c3ccccc3)n2)cc1OC do in these assays?
Vaccinia Venus: -10%; HCV inhibitor: 1%; Vaccinia mCherry: inactive

What do the screens show for `CCOc1ccc(C2=Nn3c(nnc3-c3ccccc3)SC2)cc1Cl`?
Vaccinia Venus: inconclusive; HCV inhibitor: -16%; Vaccinia mCherry: inactive

What do the screens show for `O=C(COc1cc(F)ccc1[N+](=O)[O-])Nc1cc(S(=O)(=O)N2CCCC2)ccc1Cl`?
Vaccinia Venus: -13%; HCV inhibitor: 14µM*; Vaccinia mCherry: inactive

Results for OC[C@H]1O[C@@H](n2cnc3cncnc32)[C@H](O)[C@@H]1O ?
Vaccinia Venus: inconclusive; Vaccinia mCherry: 13µM*

How did Nc1ncnc2c1ncn2[C@@H]1O[C@H](CNCc2ccc(OCC(=O)Nc3ccccn3)cc2)[C@@H](O)[C@H]1O do in these assays?
Vaccinia Venus: -3%; HCV inhibitor: 11%; Vaccinia mCherry: inactive

What do the screens show for `Nc1ccc2cc3ccccc3cc2c1`?
Vaccinia Venus: -3%; HCV inhibitor: inconclusive; Vaccinia mCherry: inactive

Results for Cc1ccc2c(CN3CCN(S(=O)(=O)c4ccc5c(c4)OCCO5)CC3)cc(=O)oc2c1C ?
Vaccinia Venus: 0%; HCV inhibitor: 13µM*; Vaccinia mCherry: -10%

How did Cc1ccccc1OCC(O)CN1CCN(CCN2C(=O)c3cccc4cccc(c34)C2=O)CC1 (stereo not given) do in these assays?
Vaccinia Venus: -27%; HCV inhibitor: inconclusive; Vaccinia mCherry: -14%

Results for CC(C)[C@]1(c2ccc(Cl)cc2)ON(c2ccccc2C(F)(F)F)C1=O ?
HCV inhibitor: -18%

Compound activity (PubChem BioAssay)
